The values that follow come from ChEMBL document CHEMBL1961873, “Compounds: GSK PKIS; Assays: Nanosyn kinase panel” (2012).

Test [1] has as its target T1, Tyrosine-protein kinase receptor TYRO3 (Homo sapiens) (UniProt Q06418).
T1 sequence (whole entry): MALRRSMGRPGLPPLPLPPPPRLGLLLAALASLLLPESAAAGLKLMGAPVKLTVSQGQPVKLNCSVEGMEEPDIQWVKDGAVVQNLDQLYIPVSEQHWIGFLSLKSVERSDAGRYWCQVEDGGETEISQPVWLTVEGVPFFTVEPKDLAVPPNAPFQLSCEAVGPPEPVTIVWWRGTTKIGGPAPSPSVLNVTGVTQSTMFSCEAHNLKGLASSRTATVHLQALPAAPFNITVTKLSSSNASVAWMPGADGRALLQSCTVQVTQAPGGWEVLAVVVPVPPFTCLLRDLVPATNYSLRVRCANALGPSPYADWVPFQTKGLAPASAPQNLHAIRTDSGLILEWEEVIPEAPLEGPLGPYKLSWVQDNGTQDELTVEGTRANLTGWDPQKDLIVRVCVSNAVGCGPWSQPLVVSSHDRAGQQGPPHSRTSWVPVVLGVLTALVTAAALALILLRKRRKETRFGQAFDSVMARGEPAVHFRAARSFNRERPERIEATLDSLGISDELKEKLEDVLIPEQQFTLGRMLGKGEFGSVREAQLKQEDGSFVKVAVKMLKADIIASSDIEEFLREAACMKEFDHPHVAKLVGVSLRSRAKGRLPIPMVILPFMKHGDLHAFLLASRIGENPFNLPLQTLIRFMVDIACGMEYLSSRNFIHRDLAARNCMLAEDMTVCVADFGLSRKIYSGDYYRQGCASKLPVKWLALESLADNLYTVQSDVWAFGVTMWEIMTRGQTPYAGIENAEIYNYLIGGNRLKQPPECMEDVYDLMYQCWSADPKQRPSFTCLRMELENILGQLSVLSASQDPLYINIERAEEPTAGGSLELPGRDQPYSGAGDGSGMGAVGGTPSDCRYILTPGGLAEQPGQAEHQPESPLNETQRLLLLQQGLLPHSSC
The note with it: at 1 µM.

Test [2] deals with Tyrosine-protein kinase Yes (Homo sapiens) (UniProt P07947). The settings on record: at 0.1 µM.
Sequence of Tyrosine-protein kinase Yes (Homo sapiens) (P07947 2-543 limits assumed): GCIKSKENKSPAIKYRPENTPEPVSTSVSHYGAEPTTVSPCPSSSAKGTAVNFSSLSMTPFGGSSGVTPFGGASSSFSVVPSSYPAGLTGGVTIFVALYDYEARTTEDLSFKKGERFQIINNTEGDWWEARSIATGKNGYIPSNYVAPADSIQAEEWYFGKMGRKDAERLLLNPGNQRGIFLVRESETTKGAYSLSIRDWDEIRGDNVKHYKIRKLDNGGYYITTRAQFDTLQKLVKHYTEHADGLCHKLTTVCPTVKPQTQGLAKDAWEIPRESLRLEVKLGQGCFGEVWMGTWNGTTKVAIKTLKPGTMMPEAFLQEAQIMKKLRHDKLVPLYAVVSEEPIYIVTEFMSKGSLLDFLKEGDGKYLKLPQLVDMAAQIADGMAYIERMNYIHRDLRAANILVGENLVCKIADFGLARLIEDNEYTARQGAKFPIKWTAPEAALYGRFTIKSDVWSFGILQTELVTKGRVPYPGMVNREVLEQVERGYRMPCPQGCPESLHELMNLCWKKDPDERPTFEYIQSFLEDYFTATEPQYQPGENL
The target is the same in test [3]. The note with it: at 1 µM.
In test [4] the target is T2, Tyrosine-protein kinase ZAP-70 (Homo sapiens) (UniProt P43403).
T2 sequence (whole entry): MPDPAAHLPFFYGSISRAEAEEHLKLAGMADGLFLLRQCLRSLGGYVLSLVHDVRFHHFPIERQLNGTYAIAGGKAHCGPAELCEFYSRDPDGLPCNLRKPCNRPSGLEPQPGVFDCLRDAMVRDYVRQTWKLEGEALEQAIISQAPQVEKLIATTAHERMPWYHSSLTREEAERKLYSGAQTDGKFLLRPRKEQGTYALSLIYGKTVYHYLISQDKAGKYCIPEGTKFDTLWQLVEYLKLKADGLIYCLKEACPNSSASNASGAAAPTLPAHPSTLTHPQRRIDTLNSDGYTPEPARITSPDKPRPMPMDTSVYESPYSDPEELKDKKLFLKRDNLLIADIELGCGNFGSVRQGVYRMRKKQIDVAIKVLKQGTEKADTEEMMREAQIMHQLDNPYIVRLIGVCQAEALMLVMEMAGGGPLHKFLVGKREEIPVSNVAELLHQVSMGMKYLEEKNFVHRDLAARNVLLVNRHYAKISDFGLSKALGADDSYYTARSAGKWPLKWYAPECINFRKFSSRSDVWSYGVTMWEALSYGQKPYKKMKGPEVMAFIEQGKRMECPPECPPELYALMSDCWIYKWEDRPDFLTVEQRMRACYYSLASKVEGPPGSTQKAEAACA
The settings on record: at 0.1 µM.

Test [5] has as its target T2, Tyrosine-protein kinase ZAP-70 (Homo sapiens). The settings on record: at 1 µM.
Test [6] concerns the target Serine/threonine-protein kinase B-raf (Homo sapiens) (UniProt P15056). The settings on record: at 0.1 µM.
For test [7] the target is unchanged. The settings on record: at 1 µM.
Test [8] has as its system Serine/threonine-protein kinase B-raf (Homo sapiens), P15056 [V600E]. The note with it: at 0.1 µM.
Test [9] shares this test system. The note with it: at 1 µM.
Test [10] deals with RAF proto-oncogene serine/threonine-protein kinase (Homo sapiens) (UniProt P04049). The settings on record: at 0.1 µM.
Sequence of RAF proto-oncogene serine/threonine-protein kinase (Homo sapiens) (P04049 whole entry): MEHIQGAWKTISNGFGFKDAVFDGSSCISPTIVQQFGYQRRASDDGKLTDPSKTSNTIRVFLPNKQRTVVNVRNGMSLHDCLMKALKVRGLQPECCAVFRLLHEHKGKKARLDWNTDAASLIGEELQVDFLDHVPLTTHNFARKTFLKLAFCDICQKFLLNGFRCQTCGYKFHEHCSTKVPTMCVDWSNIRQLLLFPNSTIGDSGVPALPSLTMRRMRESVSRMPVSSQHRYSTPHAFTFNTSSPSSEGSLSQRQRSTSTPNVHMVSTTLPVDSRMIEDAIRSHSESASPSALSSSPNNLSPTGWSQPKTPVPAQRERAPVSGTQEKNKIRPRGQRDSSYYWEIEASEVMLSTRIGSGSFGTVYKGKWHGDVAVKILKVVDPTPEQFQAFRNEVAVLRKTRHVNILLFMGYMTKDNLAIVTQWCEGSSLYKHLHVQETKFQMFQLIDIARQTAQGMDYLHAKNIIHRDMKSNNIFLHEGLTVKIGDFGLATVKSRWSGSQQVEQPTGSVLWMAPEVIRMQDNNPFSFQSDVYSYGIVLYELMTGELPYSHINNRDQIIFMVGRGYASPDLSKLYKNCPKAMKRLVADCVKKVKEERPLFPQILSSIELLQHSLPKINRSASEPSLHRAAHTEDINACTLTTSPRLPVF
For test [11] the target is unchanged. The note with it: at 1 µM.
For test [12], the target named is T3, Interleukin-1 receptor-associated kinase 4 (Homo sapiens) (UniProt Q9NWZ3).
T3 sequence (whole entry): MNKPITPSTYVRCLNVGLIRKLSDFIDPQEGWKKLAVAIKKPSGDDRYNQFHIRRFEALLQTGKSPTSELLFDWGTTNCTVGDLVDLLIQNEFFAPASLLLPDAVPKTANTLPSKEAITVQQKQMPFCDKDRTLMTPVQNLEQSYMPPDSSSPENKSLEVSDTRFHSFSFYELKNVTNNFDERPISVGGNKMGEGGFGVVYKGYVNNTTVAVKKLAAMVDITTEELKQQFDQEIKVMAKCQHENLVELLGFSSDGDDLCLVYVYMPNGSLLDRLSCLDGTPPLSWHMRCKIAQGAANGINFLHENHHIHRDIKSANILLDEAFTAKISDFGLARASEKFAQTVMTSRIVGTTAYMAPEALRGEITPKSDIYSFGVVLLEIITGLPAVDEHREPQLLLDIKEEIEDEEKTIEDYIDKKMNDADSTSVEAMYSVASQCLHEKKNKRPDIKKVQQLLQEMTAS
The settings on record: at 0.1 µM.

The target in test [13] is T3, Interleukin-1 receptor-associated kinase 4 (Homo sapiens). The note with it: at 1 µM.
In test [14] the target is Leucine-rich repeat serine/threonine-protein kinase 2 (Homo sapiens) (UniProt Q5S007). The settings on record: at 0.1 µM.
Sequence of Leucine-rich repeat serine/threonine-protein kinase 2 (Homo sapiens) (Q5S007 whole entry): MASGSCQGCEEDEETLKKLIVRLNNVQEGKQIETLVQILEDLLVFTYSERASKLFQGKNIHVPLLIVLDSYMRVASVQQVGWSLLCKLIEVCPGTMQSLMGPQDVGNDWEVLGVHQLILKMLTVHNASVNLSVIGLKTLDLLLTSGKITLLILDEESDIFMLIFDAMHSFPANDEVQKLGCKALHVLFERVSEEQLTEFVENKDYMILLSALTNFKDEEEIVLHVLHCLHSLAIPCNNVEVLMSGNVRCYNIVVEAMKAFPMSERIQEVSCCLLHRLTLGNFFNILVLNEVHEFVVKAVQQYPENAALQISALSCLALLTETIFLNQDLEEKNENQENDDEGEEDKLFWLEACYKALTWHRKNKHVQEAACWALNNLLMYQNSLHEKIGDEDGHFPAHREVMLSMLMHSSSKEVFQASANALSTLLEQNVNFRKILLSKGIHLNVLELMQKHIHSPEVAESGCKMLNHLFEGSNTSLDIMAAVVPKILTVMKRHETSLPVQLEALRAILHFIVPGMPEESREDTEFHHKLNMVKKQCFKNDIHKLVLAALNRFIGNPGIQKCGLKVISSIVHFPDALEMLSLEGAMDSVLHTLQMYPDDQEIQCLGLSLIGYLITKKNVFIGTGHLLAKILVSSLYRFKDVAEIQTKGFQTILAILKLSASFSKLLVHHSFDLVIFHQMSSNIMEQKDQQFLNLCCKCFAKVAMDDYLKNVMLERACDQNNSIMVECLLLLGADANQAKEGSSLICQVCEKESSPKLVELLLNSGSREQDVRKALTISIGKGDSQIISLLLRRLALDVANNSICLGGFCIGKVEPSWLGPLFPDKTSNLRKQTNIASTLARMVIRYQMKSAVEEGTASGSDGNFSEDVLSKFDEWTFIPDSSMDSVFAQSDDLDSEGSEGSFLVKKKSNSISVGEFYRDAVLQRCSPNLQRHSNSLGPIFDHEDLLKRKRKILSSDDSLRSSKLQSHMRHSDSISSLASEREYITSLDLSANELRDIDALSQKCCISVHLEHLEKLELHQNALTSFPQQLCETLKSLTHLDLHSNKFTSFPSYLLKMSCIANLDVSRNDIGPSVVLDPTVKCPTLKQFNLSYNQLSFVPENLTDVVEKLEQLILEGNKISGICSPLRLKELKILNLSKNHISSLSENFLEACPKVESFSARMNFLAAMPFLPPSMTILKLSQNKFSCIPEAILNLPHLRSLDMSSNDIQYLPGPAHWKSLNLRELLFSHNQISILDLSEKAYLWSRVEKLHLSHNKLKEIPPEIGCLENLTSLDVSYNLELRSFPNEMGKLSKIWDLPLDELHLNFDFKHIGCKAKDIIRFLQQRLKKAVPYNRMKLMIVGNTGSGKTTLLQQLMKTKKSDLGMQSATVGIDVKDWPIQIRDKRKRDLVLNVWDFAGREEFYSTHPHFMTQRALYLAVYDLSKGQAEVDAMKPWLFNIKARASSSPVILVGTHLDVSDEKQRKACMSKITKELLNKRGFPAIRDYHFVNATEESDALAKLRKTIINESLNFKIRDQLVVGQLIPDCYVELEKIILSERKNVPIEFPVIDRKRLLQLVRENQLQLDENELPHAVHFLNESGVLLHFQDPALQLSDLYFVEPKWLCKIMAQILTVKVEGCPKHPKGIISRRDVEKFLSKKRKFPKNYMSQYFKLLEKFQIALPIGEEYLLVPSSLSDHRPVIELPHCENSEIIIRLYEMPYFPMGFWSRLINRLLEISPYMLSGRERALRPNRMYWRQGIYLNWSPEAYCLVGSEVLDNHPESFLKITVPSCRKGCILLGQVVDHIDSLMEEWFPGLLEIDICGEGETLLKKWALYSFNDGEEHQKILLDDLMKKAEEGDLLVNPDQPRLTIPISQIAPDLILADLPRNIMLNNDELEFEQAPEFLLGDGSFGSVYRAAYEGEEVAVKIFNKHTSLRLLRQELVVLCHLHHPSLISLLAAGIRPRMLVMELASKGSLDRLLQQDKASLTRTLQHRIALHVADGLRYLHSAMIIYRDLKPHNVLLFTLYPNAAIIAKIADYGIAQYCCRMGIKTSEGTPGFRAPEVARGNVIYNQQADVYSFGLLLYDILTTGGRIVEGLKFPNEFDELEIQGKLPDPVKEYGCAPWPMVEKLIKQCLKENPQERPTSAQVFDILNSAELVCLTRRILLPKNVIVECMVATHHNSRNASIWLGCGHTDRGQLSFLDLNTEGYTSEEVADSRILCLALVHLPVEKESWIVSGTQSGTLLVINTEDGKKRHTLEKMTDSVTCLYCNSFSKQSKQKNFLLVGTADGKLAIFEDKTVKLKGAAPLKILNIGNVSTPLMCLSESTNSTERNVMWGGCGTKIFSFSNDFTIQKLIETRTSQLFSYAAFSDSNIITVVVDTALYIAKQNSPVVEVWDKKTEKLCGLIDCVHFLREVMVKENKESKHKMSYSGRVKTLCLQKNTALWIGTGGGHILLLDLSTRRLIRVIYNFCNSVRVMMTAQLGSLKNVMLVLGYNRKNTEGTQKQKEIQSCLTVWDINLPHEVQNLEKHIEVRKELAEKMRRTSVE
Test [15] has the same target. The note with it: at 1 µM.
In test [16] the test system is Leucine-rich repeat serine/threonine-protein kinase 2 (Homo sapiens), Q5S007 [G2019S]. The settings on record: at 0.1 µM.
Sequence of Leucine-rich repeat serine/threonine-protein kinase 2 (Homo sapiens), Q5S007 [G2019S] (Q5S007 whole entry G2019S): as the sequence (Q5S007 whole entry) above, with G2019S counted along it
Test [17] has the same test system. The settings on record: at 1 µM.

Where “and” joins values, the source holds several entries; their conditions need not be identical. Equal entries are not always repeated.

Sequence of Serine/threonine-protein kinase B-raf (Homo sapiens) (P15056 whole entry): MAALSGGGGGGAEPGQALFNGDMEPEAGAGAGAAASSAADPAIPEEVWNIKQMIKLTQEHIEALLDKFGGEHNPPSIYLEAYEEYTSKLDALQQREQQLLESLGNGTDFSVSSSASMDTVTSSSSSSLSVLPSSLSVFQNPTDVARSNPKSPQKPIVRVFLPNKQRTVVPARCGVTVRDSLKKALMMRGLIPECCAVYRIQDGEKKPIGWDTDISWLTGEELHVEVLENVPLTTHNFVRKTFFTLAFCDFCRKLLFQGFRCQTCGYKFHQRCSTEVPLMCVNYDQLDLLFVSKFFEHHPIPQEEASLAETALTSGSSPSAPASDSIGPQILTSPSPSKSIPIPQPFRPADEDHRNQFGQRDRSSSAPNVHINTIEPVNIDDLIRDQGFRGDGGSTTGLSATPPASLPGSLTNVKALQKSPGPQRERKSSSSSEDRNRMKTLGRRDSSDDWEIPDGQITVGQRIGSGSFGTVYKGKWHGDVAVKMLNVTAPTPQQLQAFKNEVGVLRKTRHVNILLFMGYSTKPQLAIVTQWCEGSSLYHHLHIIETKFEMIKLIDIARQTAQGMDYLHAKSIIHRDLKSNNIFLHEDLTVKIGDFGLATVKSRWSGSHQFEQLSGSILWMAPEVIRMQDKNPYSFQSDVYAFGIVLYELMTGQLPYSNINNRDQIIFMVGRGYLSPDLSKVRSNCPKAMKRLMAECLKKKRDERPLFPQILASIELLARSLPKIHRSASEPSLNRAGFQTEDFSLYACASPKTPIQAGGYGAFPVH
Sequence of Serine/threonine-protein kinase B-raf (Homo sapiens), P15056 [V600E] (P15056 whole entry V600E): as the sequence (P15056 whole entry) above, with V600E counted along it

As to `CS(=O)(=O)Nc1ccc(-c2ccc3c(NC(=O)C4CC4)n[nH]c3c2)cc1`, the inhibition (usually the change of the read-out against control, counted positive when it falls) in [1] was 13.6%; in test [2], -0.59%; in [3] it was 4.94%; in test [4] it was 1.11%; in [5], 3.42%; in test [6] it was 4.42%. Moreover, the inhibition in test [7] was 6.73%; in test [8], 4.74%; in test [9], 6.11%; in test [10] it was 4.35%; in test [11], 5.45%; in [12], -4.64%. Further, the inhibition in [13] amounted to 1.75%; in [14] it was 9.03%; in [15] it was 5.46%; in [16], 9.88%; in test [17] it was 15.1%.

In the case of `CCS(=O)(=O)c1ccc(OC)c(Nc2ncc(-c3cccc(C(C)=O)c3)o2)c1`, the inhibition in test [1] stood at 24.1%; in test [2], 18.6%; in test [3], 65.9%; in test [4] it was 2.04%; in test [5], 1.3%; in test [6], 3.62%. Further, the inhibition in test [7] was 6.17%; in [8], 3.41%; in test [9] it was 5.84%; in [10] it was 5.57%; in [11] it was 8.87%; in [12], -3.46%. Further, the inhibition in test [13] was 1.19%; in test [14], 0.47%; in test [15], 4.65%; in [16] it was 2.77%; in test [17] it was 11.8%.

Regarding `CN1CCC(C(=O)Nc2n[nH]c3nc(-c4ccc(O)cc4)c(Br)cc23)CC1`, the inhibition in test [1] was 7.08% and 4.86%; in test [2], 4% and 0.88%; in test [3], 10.6% and 3.33%; in [4], -0.14% and 0.65%; in test [5] it was 2.21% and 2.11%; in test [6], 9.05% and 4.77%. Moreover, the inhibition in test [7] is 16% and 14.5%; in test [8] it was 9.4% and 4.5%; in test [9], 13.8% and 8.76%; in [10] it was 13% and -0.38%; in test [11], 2.83% and -8.49%; in [12], 3.04% and 2.37%. Besides, the inhibition was 2.24% and 1.33% in test [13]; -2.84% and -1.67% in [14]; 2.03% and 7.36% in test [15]; -0.31% and 1.49% in test [16]; 4.77% and 5.48% in [17].
